{"source": "PubChem BioAssay AID488853", "about": "(National Center for Advancing Translational Sciences (NCATS), 2010)", "note": "Activity calls are given as the source filed them. The call rests on the fitted dose curve; in most records, active means well fitted curve in the direction sought with a large enough effect; inconclusive means small, poorly fitted or top-dose-only effect, or another doubt; inactive means no such curve, though single readings can be large or run the other way."}
{"biological_target": "Lysosomal acid glucosylceramidase (Homo sapiens) (UniProt P04062)", "sequence (P04062 whole entry, looked up)": "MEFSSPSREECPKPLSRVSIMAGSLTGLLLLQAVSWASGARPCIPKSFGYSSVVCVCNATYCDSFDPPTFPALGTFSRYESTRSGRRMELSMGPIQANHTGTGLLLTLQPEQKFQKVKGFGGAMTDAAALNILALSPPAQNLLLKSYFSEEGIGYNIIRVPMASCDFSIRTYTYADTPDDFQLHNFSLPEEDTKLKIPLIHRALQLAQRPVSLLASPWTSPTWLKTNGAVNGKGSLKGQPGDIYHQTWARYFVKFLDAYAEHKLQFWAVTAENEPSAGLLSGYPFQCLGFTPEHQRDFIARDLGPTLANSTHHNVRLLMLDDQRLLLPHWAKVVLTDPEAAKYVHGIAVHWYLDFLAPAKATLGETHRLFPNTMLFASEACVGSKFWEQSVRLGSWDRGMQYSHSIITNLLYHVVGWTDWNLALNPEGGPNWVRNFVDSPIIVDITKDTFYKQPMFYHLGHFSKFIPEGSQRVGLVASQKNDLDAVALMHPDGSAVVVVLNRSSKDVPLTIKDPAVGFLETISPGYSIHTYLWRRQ", "assay": "qHTS Assay for Inhibitors and Activators of N370S glucocerebrosidase as a Potential Chaperone Treatment of Gaucher Disease: Activity in Non-Mutant Spleen Using Alternate Substrate Confirmation for Probe SAR", "conditions": "human spleen homogenate, resorufin-glucoside fluorescence, 40 min; series mostly up to 57.5 µM; activity change, negative = inhibition: at the top concentration", "text": "NIH Chemical Genomics Center [NCGC] NIH Molecular Libraries Probe Production Centers Network [MLPCN] MLPCN Grant: MH086442-01 Assay Submitter (PI): Wei Zheng Glucocerebrosidase (GC) catalyzes the hydrolysis of beta-glucocerebroside to glucose and ceramide in lysosomes. Mutations in the glucocerebrosidase gene result in Gaucher disease, an autosomal recessive lysosomal storage disorder. Many of the mutations encountered in patients with Gaucher disease are missense alterations that may cause misfolding, decreased stability and/or mistrafficking of this lysosomal protein. […] These inhibitors include iminosugar analogs and three non-iminosugar inhibitors identified from a previous HTS of 62,000 compounds with the wild type recombinant enzyme. However, the enhancement of enzyme activity by the chaperone action of an enzyme inhibitor must be balanced against the direct inhibition of the enzyme. An enzyme activator could also function as a chaperone by binding to the enzyme and helping to correct its misfolding and mistrafficking. While activators for GC have not yet been identified, they may have better therapeutic potential than inhibitors. Therefore the discovery and development of chemical activators may provide a new strategy for the chaperone therapy. We have optimized a new assay using N370S mutant GC derived from the spleen of a Gaucher patient. […] In addition, the MLPCN compound library has expanded, which increases the chance of finding new and better probes. This confirmation assay tests for compound activity in spleen homogenate containing wildtype enzyme using an alternate resorufin-based substrate.\nNCGC Assay Protocol Summary: This is a fluorogenic enzyme assay with resorufin-beta-D-glucopyranoside as the substrate and wildtype glucocerebrosidase from human spleen homogenate as the enzyme preparation. Upon the hydrolysis of this fluorogenic substrate, the resulting product, […] which can be detected by a standard fluorescence plate reader. Data were normalized to the controls for basal activity (without enzyme) and 100% activity (with enzyme). The AC50 values were determined from concentration-response data modeled with the standard Hill equation. Assay buffer: 50 mM citric acid (titrated with potassium phosphate to pH 5.0), 100 mM potassium chloride, 10 mM sodium chloride, 1 mM magnesium chloride, 0.01% Tween-20. 1536-well assay protocol: (1) Add 2 ul/well of spleen homogenate (27 ug final) (2) Add 23 nL compounds in DMSO solution. The final titration was 0.5 nM to 58 uM. (3) Add 2 ul of substrate (1 mM final) (4) Incubate at 37C for 40 min. (5) Add 2 ul stop solution (1M NaOH and 1M Glycine mixture, pH 10) (6) Detect the assay plate in a ViewLux plate reader (PerkinElmer) with Ex=365 nm and Em=440nm. Keywords: Glucocerebrosidase, beta-glucosidase, Gaucher Disease, pharmacological chaperone, chaperone therapy, high throughput screening, glucocerebrosidase inhibitor, MLSMR, MLSCN, NIH Roadmap, qHTS and NCGC"}
{"smiles": "Cc1cc(C)n2ncc(C(=O)Nc3ccc(S(C)(=O)=O)cc3)c2n1", "activity change, negative = inhibition": "21.7% (inactive)"}
{"smiles": "COc1ccc(NC(=O)c2cnn3c(C)cc(C)nc23)cc1Cl", "activity change, negative = inhibition": "-0.516% (inactive)"}
{"smiles": "Cc1cc(C)n2ncc(C(=O)Nc3cccc(C(F)(F)F)c3)c2n1", "activity change, negative = inhibition": "0.165% (inactive)"}
{"smiles": "Cc1cc(C)n2ncc(C(=O)N3CCCC3)c2n1", "activity change, negative = inhibition": "-0.52% (inactive)"}
{"smiles": "Cc1cc(C)n2ncc(C(=O)NC3CCCCC3)c2n1", "activity change, negative = inhibition": "-14.7% (inactive)"}
{"smiles": "Cc1cc(C)n2ncc(C(=O)NC(C)C)c2n1", "activity change, negative = inhibition": "-0.52% (inactive)"}
{"smiles": "C#Cc1ccc(NC(=O)c2cnn3c(C)cc(C)nc23)cc1", "activity change, negative = inhibition": "0.187% (inactive)"}
{"smiles": "Cc1cc(C)n2ncc(C(=O)NCc3ccco3)c2n1", "activity change, negative = inhibition": "0.187% (inactive)"}
{"smiles": "CCc1ccc(NC(=O)c2cnn3c(C)cc(C)nc23)cc1", "activity change, negative = inhibition": "-0.52% (inactive)"}
{"smiles": "Cc1cc(C)n2ncc(C(=O)Nc3ccc4c(c3)OCCO4)c2n1", "activity change, negative = inhibition": "0.165% (inactive)"}
{"smiles": "Cc1cc(C)n2ncc(C(=O)NCc3ccccc3)c2n1", "activity change, negative = inhibition": "-0.52% (inactive)"}
{"smiles": "Cc1cc(C)n2ncc(C(=O)Nc3ccc(C)c(C)c3)c2n1", "activity change, negative = inhibition": "0.165% (inactive)"}
{"smiles": "Cc1cc(C)n2ncc(C(=O)Nc3ccncc3)c2n1", "activity change, negative = inhibition": "0.187% (inactive)"}
{"smiles": "Cc1cc(C)n2ncc(C(=O)Nc3ccc(C#N)cc3)c2n1", "activity change, negative = inhibition": "-0.516% (inactive)"}
{"smiles": "Cc1ccc(NC(=O)c2cnn3c(C)cc(C)nc23)cc1", "activity change, negative = inhibition": "-0.516% (inactive)"}
{"smiles": "Cc1cc(C)n2ncc(C(=O)Nc3ccc4c(c3)CCC4)c2n1", "activity change, negative = inhibition": "-0.52% (inactive)"}
{"smiles": "Cc1cc(C)n2ncc(C(=O)Nc3ccc4c(c3)OCO4)c2n1", "activity change, negative = inhibition": "0.165% (inactive)"}
{"smiles": "Cc1cc(C)n2ncc(C(=O)NC3CCC(C(C)(C)C)CC3)c2n1", "note": "(configuration not stated)", "outcome": "inactive"}
{"smiles": "Cc1cc(C)n2ncc(C(=O)Nc3cccc(C#N)c3)c2n1", "activity change, negative = inhibition": "-0.52% [at 19 µM] (inactive)"}
{"smiles": "COc1cc(NC(=O)c2cnn3c(C)cc(C)nc23)cc(OC)c1OC", "activity change, negative = inhibition": "0.165% (inactive)"}
{"smiles": "Cc1cc(C)n2ncc(C(=O)Nc3ccc(Br)cc3)c2n1", "activity change, negative = inhibition": "21.4% (inactive)"}
{"smiles": "Cc1cccc(NC(=O)c2cnn3c(C)cc(C)nc23)c1", "activity change, negative = inhibition": "-0.516% (inactive)"}
{"smiles": "Cc1cc(C)n2ncc(C(=O)NCC(C)C)c2n1", "activity change, negative = inhibition": "-0.52% (inactive)"}
{"smiles": "CC(=O)c1ccc(NC(=O)c2cnn3c(C)cc(C)nc23)cc1", "activity change, negative = inhibition": "0.165% (inactive)"}
{"smiles": "Cc1ccc(NC(=O)c2cnn3c(C)cc(C)nc23)c(C)c1", "activity change, negative = inhibition": "-0.516% (inactive)"}
{"smiles": "COc1ccc(NC(=O)c2cnn3c(C)cc(C)nc23)cc1F", "activity change, negative = inhibition": "14.9% (inactive)"}
{"smiles": "O=C(Nc1cnn(Cc2ccc(F)cc2)c1)c1cnn2c(C(F)F)cc(-c3ccccc3)nc12", "activity change, negative = inhibition": "0.187% (inactive)"}
{"smiles": "CC(=O)Nc1ccc(NC(=O)c2cnn3c(C)cc(C)nc23)cc1", "activity change, negative = inhibition": "-0.516% (inactive)"}
{"smiles": "CC(=O)c1cccc(NC(=O)c2cnn3c(C)cc(C)nc23)c1", "activity change, negative = inhibition": "0.165% (inactive)"}
{"smiles": "CNC(=O)c1cnn2c(C)cc(C)nc12", "activity change, negative = inhibition": "-0.52% (inactive)"}
{"smiles": "Cc1cc(C)n2ncc(C(=O)Nc3ccc(C(F)(F)F)cc3)c2n1", "activity change, negative = inhibition": "0.165% (inactive)"}
{"smiles": "Cc1cc(C)n2ncc(C(=O)Nc3ccccc3)c2n1", "activity change, negative = inhibition": "-17% (inactive)"}
{"smiles": "COc1ccc(NC(=O)c2cnn3c(C)cc(C)nc23)cc1", "activity change, negative = inhibition": "-0.516% (inactive)"}
{"smiles": "Cc1cc(C)n2ncc(C(=O)Nc3ccccc3C)c2n1", "activity change, negative = inhibition": "-0.516% (inactive)"}
{"smiles": "CC(=O)Nc1ccccc1NC(=O)c1cnn2c(C)cc(C)nc12", "activity change, negative = inhibition": "-0.516% (inactive)"}
{"smiles": "COc1ccc(NC(=O)c2cnn3c(C)cc(C)nc23)cc1OC", "activity change, negative = inhibition": "0.165% (inactive)"}
{"smiles": "Cc1cc(C)n2ncc(C(=O)Nc3ccc(C(C)(C)C)cc3)c2n1", "activity change, negative = inhibition": "-0.516% (inactive)"}
